Activity calls are given as the source filed them.
Experiments:
[1] = target: Albumin (Bos taurus) (UniProt P02769); assay: compounds binding labelled BSA control protein – biochemical, small-molecule microarray, Alexa647 label, 635/667 nm fluorescence, artefact control for SMM control protein annotation, profiling panel (AID 1118); details: BSA-A647 binding, fluorescence 635 nm, higher = more signal;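 note: score merges 667 nm emission intensity and signal-to-noise per printed compound spot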
[2] = probe aXIP binding to arrayed compounds – biochemical, NeuroSMM set, 635/667 nm fluorescence, primary screen (AID 1119); details: small-molecule microarray, higher = more signal, called active from +8 up or from −8 down;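 note: probe is the protein aXip251-270 applied at 1 µg/mL to compound-printed slides; binding of probe to printed compounds measured as 667 nm fluorescence plus signal to noise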
[3] = probe aNOTCH3 binding on compound microarray – biochemical, small-molecule microarray, 635/667 nm fluorescence, primary screen (AID 1120); details: higher = more signal;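 note: probe is a biotin-tagged antibody raised against NOTCH3 rather than NOTCH3 protein; score merges spot fluorescence near 667 nm with spot signal to noise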
[4] = probe aNOTCH2 binding on compound microarray – biochemical, small-molecule microarray, 635/667 nm fluorescence, primary screen (AID 1121); details: higher = more signal;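 note: score merges feature fluorescence read at 667 nm with its signal to noise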
[5] = target: Carbonic anhydrase 2 (Homo sapiens) (UniProt P00918); assay: compounds binding carbonic anhydrase 2 – biochemical, small-molecule microarray, Alexa647-labelled CAII, profiling panel (AID 1122); details: CAII-A647 binding fluorescence, higher = more signal
[6] = COS7 lysate on small-molecule microarray, probe aHis, 635 nm (AID 1123); details: COS7 cell lysate, fluorescence, higher = more signal;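 note: z-score combines 667nm fluorescence intensity with signal-to-noise per printed compound spot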
[7] = probe aLAP1 signal on lysate-treated microarray – cell lysate, small-molecule microarray, COS7 lysate, primary screen (AID 1124); details: probe aLAP1, fluorescence, higher = more signal;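 note: lysate comes from COS7 cells expressing LAP1 and is applied at 0.3 µg/mL; score merges spot fluorescence near 667 nm with signal-to-noise over triplicate slides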
[8] = tested on: Sam68 (KHDRBS1); assay: compounds binding KHDRBS1 protein – biochemical, small-molecule microarray, 635 nm fluorescence, primary screen (AID 1125); details: higher = more signal;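 note: score merges 667 nm channel intensity with signal to noise over triplicate slides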
[9] = tested on: Chordin-like protein 2 (CHRDL2); assay: compounds binding chordin-like 2 – biochemical, small-molecule microarray, 635 nm fluorescence, primary screen (AID 1126); details: fluorescence 635 nm, higher = more signal;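 note: printed compound slides probed with Chrdl2 protein at 4 µg/mL for 1 h at 4 C; score merges 667 nm emission intensity with signal to noise over three replicate slides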
[10] = target: Concanavalin-A (Canavalia ensiformis) (UniProt P02866); assay: compounds binding concanavalin A lectin – biochemical, small-molecule microarray, Alexa647 label, 635 nm, artefact control for SMM control protein annotation, primary screen (AID 1127); details: ConA-A647 binding fluorescence, higher = more signal;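 note: z combines 667 nm emission intensity with signal-to-noise across three replicate slides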
Concanavalin-A (Canavalia ensiformis), sequence (P02866 whole entry, looked up): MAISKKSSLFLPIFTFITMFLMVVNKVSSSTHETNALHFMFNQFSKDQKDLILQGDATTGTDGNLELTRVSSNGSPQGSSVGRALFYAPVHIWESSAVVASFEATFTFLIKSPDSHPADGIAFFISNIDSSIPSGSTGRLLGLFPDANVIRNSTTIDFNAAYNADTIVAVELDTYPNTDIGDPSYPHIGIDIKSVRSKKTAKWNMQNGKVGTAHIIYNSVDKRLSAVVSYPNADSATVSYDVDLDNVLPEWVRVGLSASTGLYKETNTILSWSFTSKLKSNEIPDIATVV

[11] = compounds binding Alexa647 anti-His antibody – biochemical, small-molecule microarray, 635 nm fluorescence, artefact control for SMM control protein annotation, primary screen (AID 1128); details: higher = more signal;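 note: score merges feature fluorescence with signal-to-noise for each printed compound spot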
[12] = tested on: Human papillomavirus type 1a E7 protein (residues 1-88); assay: HPV1a E7 small-molecule binders, primary screen, biochemical, small-molecule microarray, residues 1-88, 635 nm (AID 1129); details: small-molecule microarray binding, fluorescence 635 nm; higher = more signal
[13] = target: Focal adhesion kinase 1 (Homo sapiens) (UniProt Q05397); assay: PTK2 protein binding on printed compound slides – biochemical, small-molecule microarray, 635/667 nm fluorescence, BSA, DTT, primary screen (AID 1130); details: 635 nm fluorescence, higher = more signal;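 note: composite of spot emission at 667 nm and signal to noise over triplicate slides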
Focal adhesion kinase 1 (Homo sapiens), sequence (Q05397 whole entry, looked up): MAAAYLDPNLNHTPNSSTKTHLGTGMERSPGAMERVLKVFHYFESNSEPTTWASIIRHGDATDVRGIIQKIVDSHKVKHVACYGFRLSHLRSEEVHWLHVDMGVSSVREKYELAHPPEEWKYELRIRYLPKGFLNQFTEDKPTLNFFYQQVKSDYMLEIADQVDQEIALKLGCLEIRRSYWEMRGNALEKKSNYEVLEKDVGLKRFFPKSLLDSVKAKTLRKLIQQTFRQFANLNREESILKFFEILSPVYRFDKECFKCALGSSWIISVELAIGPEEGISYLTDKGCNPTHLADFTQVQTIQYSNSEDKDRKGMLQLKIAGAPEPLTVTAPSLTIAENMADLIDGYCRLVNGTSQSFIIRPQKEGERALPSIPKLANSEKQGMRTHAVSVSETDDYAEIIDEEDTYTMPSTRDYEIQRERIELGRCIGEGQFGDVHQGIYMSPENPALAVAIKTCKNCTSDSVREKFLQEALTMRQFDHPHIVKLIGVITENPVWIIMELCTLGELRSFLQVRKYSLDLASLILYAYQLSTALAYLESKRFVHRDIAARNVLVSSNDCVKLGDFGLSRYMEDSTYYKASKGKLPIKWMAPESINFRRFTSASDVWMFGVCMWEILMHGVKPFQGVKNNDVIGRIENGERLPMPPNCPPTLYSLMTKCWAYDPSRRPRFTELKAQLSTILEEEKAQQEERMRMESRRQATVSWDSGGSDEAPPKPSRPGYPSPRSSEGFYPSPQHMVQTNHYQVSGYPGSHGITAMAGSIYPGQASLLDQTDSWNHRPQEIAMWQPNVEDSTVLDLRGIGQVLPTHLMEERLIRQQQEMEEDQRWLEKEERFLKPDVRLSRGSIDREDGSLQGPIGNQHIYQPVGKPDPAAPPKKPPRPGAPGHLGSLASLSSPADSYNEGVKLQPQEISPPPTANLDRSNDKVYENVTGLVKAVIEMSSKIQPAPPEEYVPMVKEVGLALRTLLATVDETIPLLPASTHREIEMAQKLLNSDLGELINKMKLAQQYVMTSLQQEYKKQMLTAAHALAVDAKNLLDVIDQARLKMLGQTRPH

[14] = tested on: Fibrinogen (Alexa647-labelled); assay: Alexa647-fibrinogen binding to printed small molecules – biochemical, small-molecule microarray, 635/667 nm fluorescence, artefact control for SMM control-protein annotation, profiling panel (AID 1131); details: fibrinogen-A647 binding fluorescence, higher = more signal;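 note: z-score merges 667 nm fluorescence with per-spot signal-to-noise over triplicate slides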
[15] = target: Follistatin (Homo sapiens) (UniProt P19883); assay: FST protein binding to printed compounds – biochemical, small-molecule microarray, 635/667 nm fluorescence, primary screen (AID 1132); details: 635 nm fluorescence, higher = more signal
Follistatin (Homo sapiens), sequence (P19883 whole entry, looked up): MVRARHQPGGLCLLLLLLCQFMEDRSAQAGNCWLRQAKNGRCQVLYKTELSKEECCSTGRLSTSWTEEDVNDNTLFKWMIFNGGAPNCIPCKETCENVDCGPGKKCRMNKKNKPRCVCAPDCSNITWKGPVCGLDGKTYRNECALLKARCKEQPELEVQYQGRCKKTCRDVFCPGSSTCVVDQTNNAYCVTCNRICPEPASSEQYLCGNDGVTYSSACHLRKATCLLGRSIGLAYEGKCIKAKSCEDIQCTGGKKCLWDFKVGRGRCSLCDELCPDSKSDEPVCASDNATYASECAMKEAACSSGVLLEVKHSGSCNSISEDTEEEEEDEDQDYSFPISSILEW

[16] = target: Fibroblast growth factor 2 (Homo sapiens) (UniProt P09038); assay: basic fibroblast growth factor binding to printed compounds – biochemical, small-molecule microarray, 635/667 nm fluorescence, primary screen (AID 1133); details: FGF2, fluorescence 635/667, higher = more signal
Fibroblast growth factor 2 (Homo sapiens), sequence (P09038 whole entry, looked up): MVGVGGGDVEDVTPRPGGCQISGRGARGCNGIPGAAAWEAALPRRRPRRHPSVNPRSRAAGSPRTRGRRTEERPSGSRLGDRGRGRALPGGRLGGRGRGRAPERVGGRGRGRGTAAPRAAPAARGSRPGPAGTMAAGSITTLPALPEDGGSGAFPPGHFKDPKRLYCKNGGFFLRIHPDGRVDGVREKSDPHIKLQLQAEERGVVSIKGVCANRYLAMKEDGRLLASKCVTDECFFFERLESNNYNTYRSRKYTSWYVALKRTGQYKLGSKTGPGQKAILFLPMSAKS

[17] = JC-1 mitochondrial potential readout, lung cancer cells – cell-based, A549, JC-1 fluorescence, basal, 24 h, 100 nL, profiling panel (AID 1138); details: higher = more signal;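 note: A549 lung adenocarcinoma cells under basal conditions with no added stimulus; test concentration not given here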
[18] = tested on: Lefty1; assay: Lefty1 protein binding to printed compounds – biochemical, small-molecule microarray, 635/667 nm fluorescence, primary screen (AID 1139); details: fluorescence 635/667, higher = more signal
[19] = tested on: wheat germ agglutinin (Triticum aestivum), Alexa647-labelled; assay: Alexa647-WGA lectin binding to printed small molecules – biochemical, small-molecule microarray, 635/667 nm fluorescence, artefact control for SMM control-protein annotation, profiling panel (AID 1140); details: WGA-A647 binding, 635 nm fluorescence, higher = more signal;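 note: score merges 667 nm feature emission with signal to noise over triplicate slides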
[20] = target: Luciferin 4-monooxygenase (Photinus pyralis) (UniProt P08659); assay: inhibition of purified Photinus pyralis luciferase – biochemical, luminescence, purified enzyme, 2006 set, primary screen (AID 1141); details: purified firefly luciferase, SteadyGlo luminescence, 30 min; higher = more signal, called active from +8 up or from −8 down;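 note: cell-free assay with purified firefly luciferase at 100 ng per well in PBS; test concentration not given here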
Luciferin 4-monooxygenase (Photinus pyralis), sequence (P08659 whole entry, looked up): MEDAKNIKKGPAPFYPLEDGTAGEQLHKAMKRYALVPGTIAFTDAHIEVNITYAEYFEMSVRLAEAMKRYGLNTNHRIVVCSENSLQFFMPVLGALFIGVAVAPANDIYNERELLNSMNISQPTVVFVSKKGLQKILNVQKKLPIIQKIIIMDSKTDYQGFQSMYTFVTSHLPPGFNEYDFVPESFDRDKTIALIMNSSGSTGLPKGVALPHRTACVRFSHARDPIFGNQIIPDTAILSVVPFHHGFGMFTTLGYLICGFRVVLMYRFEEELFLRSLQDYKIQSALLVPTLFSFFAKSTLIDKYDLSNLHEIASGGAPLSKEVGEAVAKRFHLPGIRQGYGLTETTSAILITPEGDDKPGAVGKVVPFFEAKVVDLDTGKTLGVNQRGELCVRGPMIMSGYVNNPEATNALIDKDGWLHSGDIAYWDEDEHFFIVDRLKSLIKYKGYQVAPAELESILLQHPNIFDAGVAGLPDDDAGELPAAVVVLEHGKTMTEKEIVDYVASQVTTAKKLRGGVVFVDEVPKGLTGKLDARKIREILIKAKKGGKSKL

Albumin (Bos taurus), sequence (P02769 whole entry, looked up): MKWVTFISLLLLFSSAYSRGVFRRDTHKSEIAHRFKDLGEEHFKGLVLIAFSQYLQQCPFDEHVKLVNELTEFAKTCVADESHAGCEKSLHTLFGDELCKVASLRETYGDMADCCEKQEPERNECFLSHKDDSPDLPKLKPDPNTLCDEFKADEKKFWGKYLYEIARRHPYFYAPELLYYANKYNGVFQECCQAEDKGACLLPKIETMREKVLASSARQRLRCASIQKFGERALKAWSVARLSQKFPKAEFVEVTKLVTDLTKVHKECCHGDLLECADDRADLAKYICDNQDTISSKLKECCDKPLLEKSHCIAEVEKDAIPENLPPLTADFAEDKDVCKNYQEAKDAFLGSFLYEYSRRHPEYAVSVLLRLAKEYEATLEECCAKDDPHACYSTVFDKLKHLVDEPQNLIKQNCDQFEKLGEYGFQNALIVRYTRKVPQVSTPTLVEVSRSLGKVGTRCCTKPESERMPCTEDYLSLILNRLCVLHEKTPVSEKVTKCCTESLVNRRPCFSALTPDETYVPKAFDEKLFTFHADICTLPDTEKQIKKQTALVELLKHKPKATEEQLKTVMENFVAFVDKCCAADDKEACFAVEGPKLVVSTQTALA

## NC(=O)NCC#Cc1ccc2c(c1)[C@]1(C(=O)N2)[C@H](c2ccccc2OCCO)N2[C@H](c3ccccc3)[C@H](c3ccccc3)OC(=O)[C@H]2[C@@H]1C(=O)Nc1nc2ccccc2s1
[1]
  composite z-score: 0.403
[2]
  composite Z-score: 0.105 (inactive)
[3]
  composite z-score: 0.288
[4]
  composite z-score: -0.123
[5]
  composite z-score: 0.237
[6]
  composite z-score: 1.63
[7]
  composite z-score: 0.0159
[8]
  composite z-score: 1.07
[9]
  composite z-score: -0.287
[10]
  composite z-score: 0.748
[11]
  composite z-score: 0.111
[12]
  composite z-score: 0.844
[13]
  composite z-score: 0.346
[14]
  composite z-score: 0.613
[15]
  composite z-score: 0.759
[16]
  composite z-score: 0.244
[17]
  z-score: -2.13
[18]
  composite z-score: 0.373
[19]
  composite z-score: 0.89
[20]
  z-score: 0.302 (inactive)

## CC1(C)[C@@H]2CC(C(O)C3C=CC4C(=O)N(Cc5ccccc5)C(=O)C4N3n3cnnc3)=C[C@H]1C2 (stereo not given in full)
[1]
  composite z-score: 0.925
[2]
  composite Z-score: -0.132 (inactive)
[3]
  composite z-score: -0.0079
[4]
  composite z-score: -0.0866
[5]
  composite z-score: 0.651
[6]
  composite z-score: 1.39
[7]
  composite z-score: 0.641
[8]
  composite z-score: 1.34
[9]
  composite z-score: 0.371
[10]
  composite z-score: 0.39
[11]
  composite z-score: 0.356
[12]
  composite z-score: 1.19
[13]
  composite z-score: 0.218
[14]
  composite z-score: 0.744
[15]
  composite z-score: 0.86
[16]
  composite z-score: 0.321
[17]
  z-score: -0.287
[18]
  composite z-score: 0.625
[19]
  composite z-score: 0.901
[20]
  z-score: 1.62 (inactive)

## C=CCC(OC(C)=O)[C@@H]1[C@@H](N(Cc2ccc(-c3ccccc3)cc2)C(=O)c2cccc3ccccc23)c2cc(OCCCO)ccc2N1C(=O)c1ccc(-c2ccccc2)cc1 (stereo not given in full)
[1]
  composite z-score: -0.0695
[2]
  composite Z-score: 0.45 (inactive)
[3]
  composite z-score: 0.0897
[4]
  composite z-score: -0.0783
[5]
  composite z-score: 0.175
[6]
  composite z-score: 1.17
[7]
  composite z-score: 0.674
[8]
  composite z-score: 0.316
[9]
  composite z-score: 0.111
[10]
  composite z-score: -0.249
[11]
  composite z-score: -0.722
[12]
  composite z-score: 0.521
[13]
  composite z-score: 0.0082
[14]
  composite z-score: 0.56
[15]
  composite z-score: 0.435
[16]
  composite z-score: -0.0136
[17]
  z-score: 1.68
[18]
  composite z-score: -0.111
[19]
  composite z-score: 0.556
[20]
  z-score: -0.52 (inactive)

## CN(C)CCCC[C@@H]1NC(=O)[C@@H]2C[C@H](C(=O)NCCCCCCN)[C@H](c3cccc(OCCO)c3)N2C1=O
[1]
  composite z-score: 0.839
[2]
  composite Z-score: 0.938 (inactive)
[3]
  composite z-score: 1.07
[4]
  composite z-score: 0.308
[5]
  composite z-score: 0.632
[6]
  composite z-score: 3.25
[7]
  composite z-score: 0.495
[8]
  composite z-score: 1.3
[9]
  composite z-score: 0.299
[10]
  composite z-score: 1.13
[11]
  composite z-score: 3.34
[12]
  composite z-score: 1.2
[13]
  composite z-score: 1.48
[14]
  composite z-score: 0.936
[15]
  composite z-score: 0.861
[16]
  composite z-score: 0.357
[17]
  z-score: -0.9
[18]
  composite z-score: 0.409
[19]
  composite z-score: 1.49
[20]
  z-score: 0.132 (inactive)

## O=C1C2C=CC(C(O)Cc3ccccc3)N(n3cnnc3)C2C(=O)N1Cc1ccccc1 (stereo not given)
[1]
  composite z-score: 1.03
[2]
  composite Z-score: -0.188 (inactive)
[3]
  composite z-score: 0.206
[4]
  composite z-score: 0.0248
[5]
  composite z-score: 0.449
[6]
  composite z-score: 1.14
[7]
  composite z-score: 0.75
[8]
  composite z-score: 0.646
[9]
  composite z-score: -0.748
[10]
  composite z-score: 0.779
[11]
  composite z-score: 1.38
[12]
  composite z-score: 0.396
[13]
  composite z-score: -0.249
[14]
  composite z-score: 0.573
[15]
  composite z-score: -0.185
[16]
  composite z-score: -0.279
[17]
  z-score: -1.48
[18]
  composite z-score: -0.648
[19]
  composite z-score: 1.31
[20]
  z-score: 0.921 (inactive)

## CN1C(=O)C2C=CC(C(O)c3ccc([N+](=O)[O-])cc3)N(N3CCCCC3)C2C1=O (stereo not given)
[1]
  composite z-score: 0.818
[2]
  composite Z-score: -0.0829 (inactive)
[3]
  composite z-score: 0.246
[4]
  composite z-score: 0.0791
[5]
  composite z-score: 0.673
[6]
  composite z-score: 1.55
[7]
  composite z-score: 0.761
[8]
  composite z-score: 1.26
[9]
  composite z-score: 0.172
[10]
  composite z-score: 1.09
[11]
  composite z-score: 0.922
[12]
  composite z-score: 1.18
[13]
  composite z-score: 0.115
[14]
  composite z-score: 0.938
[15]
  composite z-score: 1.12
[16]
  composite z-score: 0.651
[17]
  z-score: -0.39
[18]
  composite z-score: -0.0977
[19]
  composite z-score: 0.913
[20]
  z-score: -0.661 (inactive)

## O[C@@H](Cc1ccccc1)[C@H]1C2C=CCCC=C2CN1Cc1cccc(Cl)c1 (stereo not given in full)
[1]
  composite z-score: 0.478
[2]
  composite Z-score: 0.0338 (inactive)
[3]
  composite z-score: 0.361
[4]
  composite z-score: 0.0018
[5]
  composite z-score: 0.385
[6]
  composite z-score: 0.822
[7]
  composite z-score: 0.536
[8]
  composite z-score: 1.31
[9]
  composite z-score: 0.595
[10]
  composite z-score: 0.609
[11]
  composite z-score: 1.21
[12]
  composite z-score: 1.14
[13]
  composite z-score: 0.184
[14]
  composite z-score: 0.675
[15]
  composite z-score: 1.24
[16]
  composite z-score: 0.688
[17]
  z-score: 0.182
[18]
  composite z-score: 1.41
[19]
  composite z-score: 0.593
[20]
  z-score: -1.89 (inactive)

Reference: PubChem BioAssay
